Shown are actives, neighbours in structure and some others; about 10% of the full set was active somewhere.
hNpr1 antagonist = Natriuretic polypeptide receptor (hNpr1) antagonism - Primary qHTS; HEK293 hNpr1 GloSensor cGMP, ANP-stimulated luminescence; Potency, µM (doses to about 46.3 µM), for the others: top-dose activity change, negative = inhibition, actives largely listed as inhibitors; 76,000 compounds, 1.6% hits; AID 1347048, 2019; calls by dose curve; also: % is scaled to controls: 0 for no effect and ±100 for the full control effect; nearly all actives have a fitted effect of over 60% in size
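HEK293 cells stably expressing human Npr1 and cGMP GloSensor pGS-40F, loaded 2 h with 2% GloSensor reagent, given compound 30 min at room temperature. Luminescence read before and 20 min after 0.1 nM hNppA.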
GPT2 inh = Primary qHTS assay for inhibitors of Glutamate pyruvate transaminase 2 (GPT2); Recombinant GPT2, coupled pyruvate oxidase/HRP Amplex Red fluorescence; AID 1671188, 2021; 100,000 compounds, 0.25% hits; Potency, µM (titrated, usually from 57.7 µM), without a hit: at the top dose activity change, negative = inhibition, hits mostly inhibitors; also: % is scaled to controls: 0 for no effect and ±100 for the full control effect; nearly all actives have a fitted effect of over 60% in size
Target sequence (Q8TD30 whole entry, looked up): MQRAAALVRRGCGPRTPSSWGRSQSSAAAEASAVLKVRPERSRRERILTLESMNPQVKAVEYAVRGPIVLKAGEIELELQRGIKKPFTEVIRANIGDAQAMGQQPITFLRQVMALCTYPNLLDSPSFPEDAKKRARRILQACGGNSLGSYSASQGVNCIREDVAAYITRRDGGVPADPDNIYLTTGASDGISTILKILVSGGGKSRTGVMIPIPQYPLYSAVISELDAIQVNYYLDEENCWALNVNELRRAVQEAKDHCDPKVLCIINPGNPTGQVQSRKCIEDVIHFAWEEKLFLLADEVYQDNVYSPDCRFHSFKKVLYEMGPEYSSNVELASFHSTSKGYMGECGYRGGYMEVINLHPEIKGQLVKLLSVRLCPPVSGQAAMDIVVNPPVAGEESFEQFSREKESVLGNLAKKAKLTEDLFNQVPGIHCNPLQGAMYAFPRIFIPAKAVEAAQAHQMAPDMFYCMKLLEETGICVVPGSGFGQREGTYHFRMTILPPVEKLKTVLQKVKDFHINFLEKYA
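Fluorescence read-out: pyruvate from GPT2 turnover coupled to pyruvate oxidase, HRP and Amplex Red (0.2mM ThPP, 0.2U/mL PO and HRP, 50uM Amplex final). Substrates 250uM a-KG, 2mM L-alanine; enzyme 10ng/uL; 30 min RT.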
HEK cytotox = Cytotoxic Profiling in HEK 293 Cell Line of Diverse Libraries Using Quantitative High-Throughput Screening; HEK 293 viability, ATP luminescence (CellTiter-Glo), 48-72 h; Potency, µM (top dose mostly 115 µM), without a hit: at the highest dose activity change, negative = cytotoxicity, hits mostly inhibitors; 94,000 compounds, 6.6% hits; AID 1345083, 2018; also: % is scaled to controls: 0 for no effect and ±100 for the full control effect; nearly all actives have a fitted effect of over 60% in size
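HEK 293 cells at 250 cells/well were exposed to compounds by pintool transfer for 48 or 72 hr at 37 degree Celsius, 5% CO2. Viability was read as ATP-coupled luminescence with CellTiter-Glo after 10 min at room temperature.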
NIH3T3 tox = Cytotoxic Profiling in NIH 3T3 Cell Line of Diverse Libraries Using Quantitative High-Throughput Screening. 94,000 compounds, 4.3% hits. NIH 3T3 viability, CellTiter-Glo ATP luminescence, 48-72 h. Potency, µM (top dose mostly 96.7 µM), without a hit: top-dose activity change, negative = cytotoxicity, most hits filed as inhibitors. AID 1345082, 2018; also: % is scaled to controls: 0 for no effect and ±100 for the full control effect; nearly all actives have a fitted effect of over 55% in size
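Cytotoxicity was measured by CellTiter-Glo ATP luminescence after 48 or 72 h compound exposure at 37 °C. Mouse NIH 3T3 fibroblasts were seeded at 400 cells/well and dosed by 23 nL pin transfer.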
Luciferase inh = Firefly luciferase inhibition profiling of diverse chemical library using quantitative high-throughput screening. purified P. pyralis luciferase, luminescence, biochemical. Potency, µM (series often up to 115 µM), actives largely listed as inhibitors. Luciferin 4-monooxygenase (Photinus pyralis), P08659. 76,000 compounds, 2.5% hits; also: % is scaled to controls: 0 for no effect and ±100 for the full control effect; nearly all actives have a fitted effect of over 65% in size
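Biochemical qHTS: compound (6-point titration) added to 10uM D-luciferin plus 10uM ATP in Tris acetate pH 7.5 buffer with Mg, Tween-20 and BSA, then purified enzyme at 10nM; light output imaged.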
NPR1 antag cnf = Natriuretic polypeptide receptor (hNpr1) antagonism - Confirmation; HEK293 hNpr1 cGMP GloSensor luminescence, ANP-stimulated; Potency, µM (top dose mostly 57.6 µM), without a hit: at the top dose activity change, negative = inhibition, hits mostly inhibitors; AID 1347044, 2019; shares compounds with hNpr1 antagonist; 1,400 compounds, 76% hits; calls by dose curve; also: nearly all actives have a fitted effect of over 70% in size
NPR2 antag = Natriuretic polypeptide receptor (hNpr2) antagonism - Subtype selectivity assay; shares compounds with hNpr1 antagonist; HEK293 hNpr2 GloSensor cGMP luminescence, CNP-stimulated; Potency, µM (series often up to 57.6 µM), for the others: at the highest dose activity change, negative = inhibition, most hits filed as inhibitors; 1,400 compounds, 67% hits; AID 1347046, 2019; calls by dose curve; also: nearly all actives have a fitted effect of over 70% in size
FLuc inh counter = Natriuretic polypeptide receptor (hNpr1) antagonism - Confirmation firefly luciferase (FLuc) inhibition counterscreen. AID 1347047, 2019. 1,400 compounds, 0.7% hits. Potency, µM (highest dose often 57.6 µM), for the others: top-dose activity change, negative = inhibition, most hits filed as inhibitors. shares compounds with hNpr1 antagonist. purified FLuc enzyme, luminescence, Km substrate; also: 0% is about no effect
GloSensor cGMP = Natriuretic polypeptide receptor (hNpr1) antagonism - Counterscreen GloSensor control cell line; shares compounds with hNpr1 antagonist; HEK293 GloSensor cGMP, SNP-stimulated, luminescence; Potency, µM (top dose mostly 57.6 µM), without a hit: at the top dose activity change, negative = inhibition, usual class: inhibitors; 1,400 compounds, 69% hits; calls by dose curve; also: % is scaled to controls: 0 for no effect and ±100 for the full control effect; nearly all actives have a fitted effect of over 70% in size
* hit, by the source's call; i = inactive; ? = inconclusive; . = no result shown; [ ] = remark or other dose. Unless noted, calls follow the shape of the dose curve; as a rule, active = well fitted curve in the direction sought with a large enough effect; inconclusive = small, poorly fitted or top-dose-only effect, or another doubt; inactive = no such curve, though single readings can be large; an effect the other way counts as inactive or inconclusive. Potency is read from the fitted curve at half-maximal effect.

SMILES | hNpr1 antagonist | GPT2 inh | HEK cytotox | NIH3T3 tox | Luciferase inh | NPR1 antag cnf | NPR2 antag | FLuc inh counter | GloSensor cGMP
CC(C)c1nc2c(c(-c3ccc(O)cc3)n1)CN(Cc1cccc3ccccc13)CC2 | -19.3% | 3.8% | ? | ? | i | . | . | . | .
CC(=O)N1CCCN(Cc2nc3c(n2Cc2ccccc2)C(=O)N(Cc2cccc(Cl)c2)CCN3)CC1 | -2.6% | 2.1% | ? | -50.5% | i | . | . | . | .
O=C(c1ccoc1)N1CCCN(Cc2ccc3c(c2)OCO3)c2ccccc21 | . | -9.4% | ? | ? | . | . | . | . | .
COc1ccc2cc(C3CN(C(=O)c4cc(C(C)=O)n[nH]4)CCO3)ccc2c1 (configuration not stated) | ? | 0.8% | ? | ? | ? | . | . | . | .
COc1cccc(CNC(=O)c2nc3sccn3c2-c2ccccc2)c1 | . | i | ? | ? | . | . | . | . | .
COc1ccc(OC)c(NC(=O)Cn2cccc2-c2nc(-c3ccc(F)cc3)no2)c1 | 6.6% | i | ? | ? | i | . | . | . | .
O=C(NCCCc1ccccc1)c1n[nH]c2c1CN(C(=O)c1ccccc1Cl)CC2 | 0.0% | i | ? | ? | ? | . | . | . | .
Cc1ccc(CNC[C@H]2Cn3cc(-c4ccccc4)nc3CO2)cc1 | 0.3%[70.6 µM] | 2.6%[88.5 µM] | ? | ? | i | . | . | . | .
Cc1noc(C)c1-c1cc2c(c(-c3cccc(O)c3)c1)C(=O)N(C)C2 | -1.7%[70.6 µM] | -3.2%[88.5 µM] | ? | -50.7%[138 µM] | i | . | . | . | .
O=C(NCc1ccncc1)[C@@H]1C[C@@H](c2ccc(F)cc2)N(CCOc2ccccc2)C1 | -15.1%[70.6 µM] | -8.3%[88.5 µM] | ? | ? | i | . | . | . | .
COc1ccc(CN2C[C@H](O)C[C@H]2c2nc(Cc3ccccc3)no2)cc1 | -1.1%[70.6 µM] | i | ? | -12.0%[174 µM] | ? | . | . | . | .
O=C(CCCc1ccccc1)N1CCC2(CC1)CC(Cc1nc(-c3cccnc3)no1)CCO2 (configuration not stated) | 15.8µM* | -5.8% | 35.5µM* | ? | i | 21.7µM* | 19.3µM* | 2.1% | 19.3µM*
CCC(=O)N1CCN(c2nc3c(s2)CC(C(=O)NCc2ccccc2)CC3)CC1 (configuration not stated) | -1.0% | i | ? | -25.6% | i | . | . | . | .
COc1ccc(-c2nc(CC3CCN(C(=O)c4n[nH]c(=O)c5ccccc45)C3)no2)cc1 (configuration not stated) | 10µM* | i | 31.6µM* | ? | i | 12.2µM* | 10.9µM* | -0.1% | 8.62µM*
O=C(Nc1ccc(Cl)cc1)c1cc(-c2ccc[nH]2)n[nH]1 | 1.2% | i | ? | -25.1% | ? | . | . | . | .
